From PubChem BioAssay AID493042 (Johns Hopkins Ion Channel Center, 2011)
Potency and affinity values are given separately. The source made the active and inactive calls.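 The calls were made as follows: active = potentiation or inhibition seen at some tested dose and a dose response curve obtained; inactive = no potentiation or inhibition at any dose, or no curve.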

Biological target: Potassium voltage-gated channel subfamily KQT member 1 (Homo sapiens) + Potassium voltage-gated channel subfamily E member 1 (Homo sapiens) (UniProt P15382+P51787)
Sequence (O88943 whole entry, looked up): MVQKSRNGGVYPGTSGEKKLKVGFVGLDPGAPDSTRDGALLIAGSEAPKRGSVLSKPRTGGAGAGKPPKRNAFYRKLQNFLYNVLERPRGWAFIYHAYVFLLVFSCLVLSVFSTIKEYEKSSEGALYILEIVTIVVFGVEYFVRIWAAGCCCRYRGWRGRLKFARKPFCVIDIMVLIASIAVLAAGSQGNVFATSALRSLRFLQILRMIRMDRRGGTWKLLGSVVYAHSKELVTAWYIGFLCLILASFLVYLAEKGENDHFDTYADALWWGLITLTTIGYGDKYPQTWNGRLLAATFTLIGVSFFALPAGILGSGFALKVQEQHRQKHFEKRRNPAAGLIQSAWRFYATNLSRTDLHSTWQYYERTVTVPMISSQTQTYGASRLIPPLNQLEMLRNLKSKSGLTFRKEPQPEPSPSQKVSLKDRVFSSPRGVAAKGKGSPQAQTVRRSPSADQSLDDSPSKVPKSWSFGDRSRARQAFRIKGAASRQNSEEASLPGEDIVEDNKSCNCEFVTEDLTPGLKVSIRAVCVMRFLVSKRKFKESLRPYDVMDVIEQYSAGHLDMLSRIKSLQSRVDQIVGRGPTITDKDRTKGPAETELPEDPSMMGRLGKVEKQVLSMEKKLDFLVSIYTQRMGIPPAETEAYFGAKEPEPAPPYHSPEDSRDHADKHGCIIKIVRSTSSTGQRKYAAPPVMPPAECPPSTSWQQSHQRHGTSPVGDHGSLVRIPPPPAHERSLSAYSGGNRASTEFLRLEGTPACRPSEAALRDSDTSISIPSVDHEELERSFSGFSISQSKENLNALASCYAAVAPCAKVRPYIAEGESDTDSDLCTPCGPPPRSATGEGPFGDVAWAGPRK
Sequence (P51787 whole entry, looked up): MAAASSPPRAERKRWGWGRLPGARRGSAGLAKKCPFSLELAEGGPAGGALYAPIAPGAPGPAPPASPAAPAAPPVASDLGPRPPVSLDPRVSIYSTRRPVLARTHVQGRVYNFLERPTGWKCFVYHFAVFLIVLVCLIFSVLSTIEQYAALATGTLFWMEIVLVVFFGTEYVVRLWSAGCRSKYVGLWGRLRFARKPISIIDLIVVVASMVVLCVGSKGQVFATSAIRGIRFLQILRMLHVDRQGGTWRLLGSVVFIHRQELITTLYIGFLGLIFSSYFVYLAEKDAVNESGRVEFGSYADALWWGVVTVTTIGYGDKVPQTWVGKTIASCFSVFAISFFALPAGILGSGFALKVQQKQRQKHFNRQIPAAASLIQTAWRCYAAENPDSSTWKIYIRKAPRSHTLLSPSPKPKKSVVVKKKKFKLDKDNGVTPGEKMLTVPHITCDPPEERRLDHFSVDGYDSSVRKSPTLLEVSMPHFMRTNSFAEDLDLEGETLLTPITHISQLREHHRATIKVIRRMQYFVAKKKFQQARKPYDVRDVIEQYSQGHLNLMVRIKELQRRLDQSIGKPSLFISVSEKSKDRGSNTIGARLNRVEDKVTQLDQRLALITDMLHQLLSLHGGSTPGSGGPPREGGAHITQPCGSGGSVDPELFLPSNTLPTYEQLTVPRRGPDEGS
Assay: activation of human KCNQ1/KCNE1 current – automated patch clamp, CHO cells, selectivity assay for KCNQ2 activator project, dose response (AID 493042)

CCCCC(=O)Nc1c(C)cc(C)cc1Cl
outcome: inactive

Cc1cccc(C)c1NC(=O)C1CC2CCC1C2 (stereo not drawn)
outcome: inactive

Cc1cc(C)c(NC(=O)CC(C)(C)C)c(Cl)c1
outcome: inactive
